Sensor-assay potency score (higher = more potent) data for 23 sequences are collected here from the OligoGym collection.
Also: reference of the scale not given here.

The first assay concerns the target FAM163B. The assay is described as follows: pooled miR-30 sensor sort-seq; sequence = guide strand. As to conditions: shRNA.
TCCGACTCGTCCTTCTTGCAGC returned a sensor-assay potency score (higher = more potent) of -1.44. Regarding TCCTGCAGGAAGAAGGTGGGGG, the sensor-assay potency score (higher = more potent) was -0.682.

For TTCTGGCTGAAGGAGGTGGAGG, the sensor-assay potency score (higher = more potent) was -1.34.

In turn, TAGCACAGAACAGCGATGATGC returned a sensor-assay potency score (higher = more potent) of -0.556. As for TAGAGCACGCGCTCCCCGCCGT, the sensor-assay potency score (higher = more potent) is -0.76. The same measure, in the same setting: with TCGCAGTGGGAGCAGCTGCGGC the figure was -1.52.

Sequence TCTTGCAGCAGTAGTACTGGAG yielded a sensor-assay potency score (higher = more potent) of -0.35. Same read-out and setting: the same measure for TTGTAGAGCACGCGCTCCCCGC: -1.32; for TTCTTGCAGCAGTAGTACTGGA: -0.857. Same read-out and setting: the same measure for TTGCGGTTGGAGTGCAGCGGGG: -1.47; for TTGGTCAGCACCAGGTTGCGGT: -0.802. On the same count and under the same terms, the same measure for TCCTCCGACTCGTCCTTCTTGC: -1.53.

For the next assay, the target named is FAM164C. The assay is described as above. As to conditions: shRNA.
The sequence TAGTCTTCGGATCTGCACCCAC yielded a sensor-assay potency score (higher = more potent) of -0.402. Same read-out and setting: the same measure for TTATCCAGAATCAACTCTTTGT: -0.353; for TAGCTCTGCAGGCAGATCTGGG: -1.11. The sequence TAATTTTCTGTAGCTCTCCGTT displayed a sensor-assay potency score (higher = more potent) of -0.559.

As for ATCACTTTCTGGATCTTGCTGG, the sensor-assay potency score (higher = more potent) was found to be 0.553. The same measure, in the same setting: the same measure for TTTGTTGCTCAAAAGCTGCTTC: 0.134; for TTCTTGATGGTCTTACACTTGG: -0.537.

TTTCTTTCTGCTTTGCATCAAA had a sensor-assay potency score (higher = more potent) of -1.22. Still for that read-out and setting: the same measure for TAGAGGTGGAAGACAGTTCTTG: -0.364; for TTTACTGCTGAAGAGAAGCAGA: -0.62. The same measure, in the same setting: with TTGATGGTCTTACACTTGGGAA the figure was -1.53.
